PubChem BioAssay (Tox21)
“And” between values parts separate entries of the source, which are not always exact repeats. Equal values may be shown once. A structure can be active in one record and inactive in another. The source made the active and inactive calls. Where a call stands in place of a potency, no number is given. Unless noted, the call rests on the fitted dose curve; in most records, active means well fitted curve in the direction sought with a large enough effect in the repeat runs; inconclusive means weak or mixed curves; inactive means no such curve, though single readings can be large; an effect the other way counts as inactive or inconclusive.

Experiments:
[1] = target: Estrogen receptor (Homo sapiens) (UniProt P03372); assay: qHTS assay to identify small molecule antagonists of the estrogen receptor alpha (ER-alpha) signaling pathway (AID 743069; active means well fitted curve in the direction sought with a large enough effect in the signal ratio in the repeat runs, not every such curve was filed as active; inconclusive means weak or mixed curves, or effect the other way; inactive means no such curve, though single readings can be large or run the other way; the % refers to the signal ratio; further: potency means the concentration at half of the fitted maximal effect)
In short: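 ER-alpha-UAS-bla GripTite HEK293 line; 2% charcoal-stripped FBS overnight; plated, 4 hr 37C/5% CO2; cpd in DMSO + 17beta-estradiol, 18 hr 37C; LiveBLAzer B/G FRET substrate 2 hr RT; fluorescence intensity.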

[2] = target: Estrogen receptor (Homo sapiens) (UniProt P03372); assay: qHTS assay to identify small molecule agonists of the estrogen receptor alpha (ER-alpha) signaling pathway (AID 743075; calls by dose curve;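 further: HEK293 GripTite cells with ER-alpha and UAS-driven beta-lactamase reporter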; further: potency means the concentration at half of the fitted maximal effect)
[3] = qHTS assay to identify small molecule antagonists of the estrogen receptor alpha (ER-alpha) signaling pathway using the BG1 cell line (AID 743080; calls by dose curve;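 further: BG1 cells stimulated with 17beta-estradiol alongside compound; nearly all actives have a fitted effect of over 25% in size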; further: potency means the concentration at half of the fitted maximal effect)
In short: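 BG1-Luc-4E2 cells (endogenous full-length ER-alpha, 4xERE luciferase) hormone-starved 5 days in charcoal-stripped FBS, plated 4,000/well for 24 h, then compound plus 17beta-estradiol for 21.5 h at 37 C; ONE-Glo luminescence read.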

[4] = qHTS assay to identify small molecule antagonists of the estrogen receptor alpha (ER-alpha) signaling pathway using the BG1 cell line - cell viability counter screen (AID 743081);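 further: compound given together with 17beta-estradiol as the ER stimulus; series mostly up to about 70 µM; nearly all actives have a fitted effect of over 45% in size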
Aromatase (Homo sapiens) = Aromatase (Homo sapiens) (UniProt P11511); assay: qHTS assay to identify aromatase inhibitors (AID 743083); further: nearly all actives have a fitted effect of over 55% in size; further: potency means the concentration at half of the fitted maximal effect
[5] = qHTS assay to identify aromatase inhibitors - cell viability counter screen (AID 743084);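 further: cells stimulated with testosterone during compound exposure; nearly all actives have a fitted effect of over 55% in size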
[6] = target: Aryl hydrocarbon receptor (Homo sapiens) (UniProt P35869); assay: qHTS assay to identify small molecule that activate the aryl hydrocarbon receptor (AhR) signaling pathway (AID 743085); further: nearly all actives have a fitted effect of over 15% in size; further: potency means the concentration at half of the fitted maximal effect;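 on activation: HG2L7.5c1 human HepG2 liver cells with stably integrated DRE-driven firefly reporter; series mostly up to about 70 µM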
In short: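 Steps: seed HepG2-AhR-luc cells; allow 5 h at 37C; pin-transfer test compound or vehicle; incubate 24 h at 37C; add viability dye (30 min, 37C) and read fluorescence; add luciferase substrate (30 min, RT) and read luminescence.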

[7] = qHTS assay to identify small molecule antagonists of the peroxisome proliferator-activated receptor gamma (PPARg) signaling pathway - cell viability counter screen (AID 743194); further: nearly all actives have a fitted effect of over 55% in size; further: potency means the concentration at half of the fitted maximal effect
In short: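 Viability was measured as CellTiter-Glo luminescence in GeneBLAzer PPARg UAS-bla HEK293H cells. These cells had been exposed 17 h at 37 C to compounds together with rosiglitazone at 50 nM final, with the beta-lactamase readout taken in the same wells.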

[8] = qHTS assay for small molecule agonists of the antioxidant response element (ARE) signaling pathway (AID 743202; active means well fitted activation curve with a large enough effect in the signal ratio in the repeat runs, not every such curve was filed as active; inconclusive means weak or mixed curves, or effect the other way; inactive means no such curve, though single readings can be large or run the other way; the % refers to the signal ratio; further: potency means the concentration at half of the fitted maximal effect)
In short: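 Quantitative high-throughput format in HepG2 cells bearing an integrated ARE-beta-lactamase reporter. Compound exposure lasted 16 h at 37 C, and fluorescence was read 2 h after adding LiveBLAzer B/G substrate at room temperature.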

[9] = qHTS assay for small molecule activators of the heat shock response signaling pathway - cell viability counter screen (AID 743209); further: nearly all actives have a fitted effect of over 50% in size; further: potency means the concentration at half of the fitted maximal effect
In short: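 CellSensor HSE-bla HeLa cells, plated overnight at 37 C/5% CO2, were exposed to compounds in DMSO for 5 h at 37 C. Viability was then read in the same wells by CellTiter-Glo luminescence after 30 min at room temperature.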

[10] = qHTS assay to identify small molecule antagonists of the estrogen receptor alpha (ER-alpha) signaling pathway - cell viability counter screen (AID 743074; calls by dose curve;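 further: HEK293 cells carrying ER-alpha-UAS-bla reporter stimulated with 17beta-estradiol; nearly all actives have a fitted effect of over 45% in size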)
[11] = target: Estrogen receptor (Homo sapiens) (UniProt P03372); assay: qHTS assay to identify small molecule agonists of the estrogen receptor alpha (ER-alpha) signaling pathway using the BG1 cell line (AID 743079); further: nearly all actives have a fitted effect of over 20% in size; further: potency means the concentration at half of the fitted maximal effect
[12] = target: Peroxisome proliferator-activated receptor gamma (Homo sapiens) (UniProt P37231); assay: qHTS assay to identify small molecule agonists of the peroxisome proliferator-activated receptor gamma (PPARg) signaling pathway (AID 743094; active means well fitted activation curve with a large enough effect in the signal ratio in the repeat runs, not every such curve was filed as active; inconclusive means weak or mixed curves, or effect the other way; inactive means no such curve, though single readings can be large or run the other way; the % refers to the signal ratio)
In short: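 GeneBLAzer PPARg UAS-bla HEK293H cells carrying a stably integrated beta-lactamase reporter were pre-incubated 5 h at 37C, then exposed to compounds in DMSO for 17 h at 37C; LiveBLAzer B/G FRET substrate was added for 1 h at room temperature and fluorescence read.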

[13] = target: Peroxisome proliferator-activated receptor gamma (Homo sapiens) (UniProt P37231); assay: qHTS assay to identify small molecule antagonists of the peroxisome proliferator-activated receptor gamma (PPARg) signaling pathway (AID 743191; calls by dose curve; further: series mostly up to about 63 µM; nearly all actives have a fitted effect of over 30% in size)
In short: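 Beta-lactamase reporter under UAS control in HEK293H PPARg-bla cells; compound treatment 17 h at 37C. Read-out: fluorescence intensity after 1 h room-temperature incubation with LiveBLAzer B/G FRET substrate.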

[14] = qHTS assay for small molecule agonists of the antioxidant response element (ARE) signaling pathway - cell viability counter screen (AID 743203; calls by dose curve; further: nearly all actives have a fitted effect of over 55% in size)
In short: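 CellSensor ARE-bla HepG2 cells, 2,000 per well, rested 5 hrs at 37C/5% CO2, then exposed to compound in DMSO for 16 hrs; viability read as CellTiter-Glo luminescence after 30 min at room temperature, in the reporter wells.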

[15] = qHTS assay for small molecule activators of the heat shock response signaling pathway (AID 743210; active means well fitted activation curve with a large enough effect in the signal ratio in the repeat runs, with a control signal flat, not every such curve was filed as active; inconclusive means weak or mixed curves; the % refers to the signal ratio;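 further: HeLa cells with beta-lactamase reporter driven by heat shock elements; series mostly up to about 63 µM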)
In short: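 HeLa HSE-bla cells, overnight plating; cpd in DMSO 5 h, 37 C; LiveBLAzer B/G FRET substrate 2.5 h RT; fluorescence intensity read.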

[16] = qHTS assay to identify small molecule antagonists of the thyroid receptor (TR) signaling pathway - cell viability counter screen (AID 743064); further: nearly all actives have a fitted effect of over 50% in size; further: potency means the concentration at half of the fitted maximal effect
In short: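 Plate GH3.TRE-Luc cells; incubate 4 h at 37 °C; add compound, then T3 to 1 nM final; incubate 23.5 h; add CellTiter-Fluor; incubate 30 min at 37 °C, 5% CO2; read fluorescence.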

[17] = qHTS assay to identify small molecule that activate the aryl hydrocarbon receptor (AhR) signaling pathway - cell viability counter screen (AID 743086);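 further: HepG2 liver cells carrying the AhR DRE luciferase reporter; series mostly up to about 70 µM; nearly all actives have a fitted effect of over 45% in size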
In short: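 Cytotoxicity counter screen: CellTiter-Fluor signal (30 min, 37 C) in 4000 HepG2 cells/well carrying the DRE-luciferase reporter, following 24 h compound exposure at 37 C.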

[18] = qHTS assay to identify small molecule antagonists of the thyroid receptor (TR) signaling pathway (AID 743065); further: nearly all actives have a fitted effect of over 55% in size; further: potency means the concentration at half of the fitted maximal effect
In short: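 Antagonism measured as loss of luciferase signal in GH3 cells stably carrying a TRE-luciferase reporter, co-treated with compound and T3 (1 nM final) for 23.5 h at 37 C. Viability was read in the same well by CellTiter-Fluor.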

[19] = test system: thyroid hormone receptor (rat, GH3 cells); assay: qHTS assay to identify small molecule agonists of the thyroid receptor (TR) signaling pathway (AID 743066; calls by dose curve)

Sequence of Peroxisome proliferator-activated receptor gamma (Homo sapiens) (P37231 whole entry, looked up): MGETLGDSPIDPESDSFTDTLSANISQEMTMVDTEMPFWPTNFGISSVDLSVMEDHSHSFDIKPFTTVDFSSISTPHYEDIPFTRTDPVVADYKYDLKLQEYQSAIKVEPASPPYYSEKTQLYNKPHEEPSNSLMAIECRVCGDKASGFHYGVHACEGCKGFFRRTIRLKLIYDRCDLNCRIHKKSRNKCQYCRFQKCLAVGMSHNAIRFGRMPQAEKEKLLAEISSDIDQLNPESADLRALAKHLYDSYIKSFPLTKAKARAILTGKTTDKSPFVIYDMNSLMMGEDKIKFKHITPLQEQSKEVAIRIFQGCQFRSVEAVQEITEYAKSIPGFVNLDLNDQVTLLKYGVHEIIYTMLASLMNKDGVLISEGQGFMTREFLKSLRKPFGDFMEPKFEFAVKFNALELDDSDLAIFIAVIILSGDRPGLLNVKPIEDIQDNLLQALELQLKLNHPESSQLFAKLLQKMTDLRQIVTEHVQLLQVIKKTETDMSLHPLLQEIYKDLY
Sequence of Aryl hydrocarbon receptor (Homo sapiens) (P35869 whole entry, looked up): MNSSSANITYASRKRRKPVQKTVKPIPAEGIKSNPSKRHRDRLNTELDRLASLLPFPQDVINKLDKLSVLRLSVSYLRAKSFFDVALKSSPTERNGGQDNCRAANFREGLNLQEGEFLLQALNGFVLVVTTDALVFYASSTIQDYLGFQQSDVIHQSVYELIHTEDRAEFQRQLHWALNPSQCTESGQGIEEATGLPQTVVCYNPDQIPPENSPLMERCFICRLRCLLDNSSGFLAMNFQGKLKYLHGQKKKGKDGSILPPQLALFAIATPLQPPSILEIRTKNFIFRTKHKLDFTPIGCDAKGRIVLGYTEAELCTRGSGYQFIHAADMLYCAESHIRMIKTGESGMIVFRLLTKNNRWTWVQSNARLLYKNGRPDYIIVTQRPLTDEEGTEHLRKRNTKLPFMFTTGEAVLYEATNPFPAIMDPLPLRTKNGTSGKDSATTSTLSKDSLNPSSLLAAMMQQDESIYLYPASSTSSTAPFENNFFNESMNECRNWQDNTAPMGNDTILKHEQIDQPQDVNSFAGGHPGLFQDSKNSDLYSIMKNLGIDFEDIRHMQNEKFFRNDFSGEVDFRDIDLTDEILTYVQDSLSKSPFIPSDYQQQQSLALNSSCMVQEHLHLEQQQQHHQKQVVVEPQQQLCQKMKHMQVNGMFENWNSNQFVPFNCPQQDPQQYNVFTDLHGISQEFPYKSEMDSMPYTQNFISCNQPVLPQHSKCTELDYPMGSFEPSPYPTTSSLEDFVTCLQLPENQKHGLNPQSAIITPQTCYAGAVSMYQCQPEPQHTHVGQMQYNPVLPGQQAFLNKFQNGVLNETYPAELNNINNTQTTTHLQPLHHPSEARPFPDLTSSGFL
Sequence of Aromatase (Homo sapiens) (P11511 whole entry, looked up): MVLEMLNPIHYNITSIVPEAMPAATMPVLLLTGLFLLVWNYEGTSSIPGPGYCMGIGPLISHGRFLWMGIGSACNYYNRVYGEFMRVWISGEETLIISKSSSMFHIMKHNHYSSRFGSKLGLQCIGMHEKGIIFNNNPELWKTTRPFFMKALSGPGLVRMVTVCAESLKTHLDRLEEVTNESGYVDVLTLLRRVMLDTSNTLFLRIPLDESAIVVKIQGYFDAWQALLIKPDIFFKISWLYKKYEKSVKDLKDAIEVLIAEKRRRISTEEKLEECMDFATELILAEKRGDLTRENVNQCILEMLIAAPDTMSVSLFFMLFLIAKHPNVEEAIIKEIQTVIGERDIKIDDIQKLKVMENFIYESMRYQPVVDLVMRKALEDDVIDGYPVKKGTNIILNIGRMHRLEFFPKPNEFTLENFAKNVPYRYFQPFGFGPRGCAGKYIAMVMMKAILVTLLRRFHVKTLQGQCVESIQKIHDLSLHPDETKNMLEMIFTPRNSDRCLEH
Sequence of Estrogen receptor (Homo sapiens) (P03372 whole entry, looked up): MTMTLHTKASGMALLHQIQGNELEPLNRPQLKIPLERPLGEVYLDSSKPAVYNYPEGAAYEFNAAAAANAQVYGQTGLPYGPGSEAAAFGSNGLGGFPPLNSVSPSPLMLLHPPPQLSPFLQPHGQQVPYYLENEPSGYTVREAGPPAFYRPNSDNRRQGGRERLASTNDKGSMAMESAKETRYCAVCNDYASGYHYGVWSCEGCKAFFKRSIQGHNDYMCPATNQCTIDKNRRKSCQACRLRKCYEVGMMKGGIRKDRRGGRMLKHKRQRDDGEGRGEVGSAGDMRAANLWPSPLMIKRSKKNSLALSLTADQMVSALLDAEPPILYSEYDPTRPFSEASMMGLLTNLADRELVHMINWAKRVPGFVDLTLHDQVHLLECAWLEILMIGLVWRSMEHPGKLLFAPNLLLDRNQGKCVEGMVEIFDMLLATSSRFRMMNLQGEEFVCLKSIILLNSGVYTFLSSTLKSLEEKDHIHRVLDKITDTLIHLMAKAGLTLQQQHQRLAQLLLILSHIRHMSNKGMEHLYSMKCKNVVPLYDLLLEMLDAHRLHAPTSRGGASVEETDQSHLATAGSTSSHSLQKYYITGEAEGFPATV

SMILES | Potency [1] | Potency [2] | Potency [3] | Potency [4] | Potency (Aromatase (Homo sapiens)) | Potency [5] | Potency [6] | Potency [7] | Potency [8] | Potency [9] | Potency [10] | Potency [11] | Potency [12] | Potency [13] | Potency [14] | Potency [15] | Potency [16] | Potency [17] | Potency [18] | Potency [19]
O=C(Nc1ccc([N+](=O)[O-])cc1Cl)c1cc(Cl)ccc1O | inactive | inactive | 841 nM (active) | inactive | inactive and 1.93 µM (active) | inactive | 211 nM (active) | 123 nM (active) and 461 nM (active) | inactive | 309 nM (active) |  |  |  |  |  |  |  |  |  | 
COc1ccc(OC)c(C(O)CNC(=O)CN)c1 (centres undefined) | inactive | inactive | inactive | inactive | inactive | inactive | inactive |  | inactive | inactive | inactive | inactive | inactive | inactive | inactive | inactive |  |  |  | 
C#C[C@]1(O)CC[C@H]2[C@@H]3CCC4=Cc5oncc5C[C@]4(C)[C@H]3CC[C@@]21C | 49000 nM [inconclusive] (active) | 3.38 µM [inconclusive] (active) and 6.17 µM [activator] (active) | inactive and 61.1 µM (active) | inactive | inactive | inactive | inactive |  |  |  | inactive | 668 nM (active) and 969 nM (active) | inactive |  |  | inactive | inactive and 61.1 µM (active) |  |  | 
CC(C)(C)NC(=O)[C@H]1CC[C@H]2[C@@H]3CC[C@H]4NC(=O)C=C[C@]4(C)[C@H]3CC[C@]12C | inactive | inactive | inactive | inactive | inactive | inactive | inactive | inactive | 53900 nM (active) | inactive | inactive | inactive | inactive |  | inactive | inactive | inactive | inactive |  | 
O=C=Nc1ccc(Cc2ccc(N=C=O)cc2)cc1 |  |  |  | inactive |  |  |  | inactive |  | inactive | inactive |  |  |  |  | inactive | inactive | inactive | inactive | inactive
Cc1cc2nc3c(=O)[nH]c(=O)nc-3n(C[C@H](O)[C@H](O)[C@H](O)CO)c2cc1C |  |  |  |  |  |  |  |  |  | inactive | inactive |  |  |  | inactive | inactive |  |  | inactive | inactive
CN(C)C(=N)N=C(N)N |  |  |  | inactive |  | inactive |  |  | inactive | inactive | inactive |  |  |  | inactive |  | inactive |  | inactive | inactive
COc1cc([C@@H]2c3cc4c(cc3[C@H](O)[C@H]3COC(=O)[C@H]23)OCO4)cc(OC)c1OC |  |  |  | inactive | inactive | inactive |  | inactive |  | inactive |  |  |  | inactive |  | inactive | 43.2 nM (active) | inactive | 29.8 nM (active) and 24.3 nM (active) | inactive
CN(C)c1nc(N(C)C)nc(N(C)C)n1 |  |  |  | inactive |  |  |  | inactive | inactive | inactive | inactive |  |  |  |  | inactive | inactive |  |  | 
CC(C)CC(C)(O)C#CC(C)(O)CC(C)C (centres undefined) |  |  |  | inactive |  | inactive | inactive | inactive | inactive | inactive | inactive |  |  |  | inactive | inactive | inactive | inactive | inactive | inactive
